Reference: PubChem BioAssay (EPA / NIEHS)
“And” between values parts separate entries of the source, which are not always exact repeats. Equal entries are not always repeated. The source made the active and inactive calls. How the source made its calls: active means hit-call score of the fitted dose curve at least 0.9, where 1 is the maximum; inactive means score below 0.9.

Key:
[1] = read-out: Interleukin-8 (IL8), CXCL8 (gene 3576); test: BSK_MyoF_IL8: BioMAP Diversity Plus: MyoF Assay for Interleukin-8 (IL8) Biomarker Activity (AID 2284261); details: primary human lung fibroblasts
Outline: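 Human lung fibroblast (MyoF system) cultures dosed for 24 h, then IL-8 measured by ELISA. Response taken relative to DMSO; parallel SRB total-protein staining for cytotoxicity.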

CD90, THY1 (gene 7070) = test: BSK_BF4T_CD90: BioMAP Diversity Plus: BF4T Assay for CD90 Biomarker Activity (AID 2284262); details: primary human bronchial epithelial cells with fibroblasts
Outline: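 Co-culture of human bronchial epithelial cells and dermal fibroblasts, 24 h compound exposure. Cell-surface CD90 measured by ELISA relative to DMSO; parallel SRB total-protein staining for cytotoxicity.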

[2] = read-out: Interleukin-8 (IL8), CXCL8 (gene 3576); test: BSK_BF4T_IL8: BioMAP Diversity Plus: BF4T Assay for Interleukin-8 (IL8) Biomarker Activity (AID 2284263); details: primary human bronchial epithelial cells with fibroblasts
Outline: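 Human bronchial epithelial cells with dermal fibroblasts co-culture; IL-8 measured by ELISA 24 hours after dosing, fitted vs DMSO. Cytotoxicity tracked in parallel cultures by SRB total-protein staining.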

[3] = read-out: Interleukin-1 alpha (IL1a), IL1A (gene 3552); test: BSK_BF4T_IL1a: BioMAP Diversity Plus: BF4T Assay for Interleukin-1 alpha (IL1a) Biomarker Activity (AID 2284264); details: primary human bronchial epithelial cells with fibroblasts
Outline: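 Human bronchial epithelial cells co-cultured with dermal fibroblasts, dosed and read at 24 h. Secreted/surface IL-1α quantified by ELISA; gain-of-signal fitted relative to DMSO baseline. Parallel SRB total-protein staining tracked cytotoxicity.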

Decorin, DCN (gene 1634) = test: BSK_MyoF_Decorin: BioMAP Diversity Plus: MyoF Assay for Decorin Biomarker Activity (AID 2284265); details: primary human lung fibroblasts
Outline: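 Human lung fibroblast cultures were dosed for 24 h, and decorin was then measured by ELISA. Parallel cultures were stained with sulforhodamine B for total protein as a cytotoxicity check. Gain of signal was fitted relative to DMSO.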

[4] = BSK_MyoF_SRB: Viability Assessment in the BioMAP Diversity Plus: MyoF Assay (AID 2284267); details: primary human lung fibroblasts;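 further: total protein by SRB absorbance in parallel cultures as cytotoxicity measure; cells assessed 24 h after compound addition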
Outline: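 Human lung fibroblasts dosed with chemical and assessed 24 h later for overt cytotoxicity in parallel cultures. Total protein quantified by sulforhodamine B staining (0.1% SRB after 10% TCA fixation), read at 560 nm, analysed in positive direction versus DMSO baseline.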

[5] = read-out: Matrix Metallopeptidase 1 (MMP1), MMP1 (gene 4312); test: BSK_MyoF_MMP1: BioMAP Diversity Plus: MyoF Assay for Matrix Metallopeptidase 1 (MMP1) Biomarker Activity (AID 2284268); details: primary human lung fibroblasts
Outline: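 Human lung fibroblast primary cells; MMP1 measured by ELISA 24 h after dosing, fitted in the positive direction relative to DMSO. Parallel SRB staining (0.1%, after 10% TCA fixation, 560 nm) assesses overt cytotoxicity.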

[6] = read-out: TIMP metallopeptidase inhibitor 1 (TIMP1), TIMP1 (gene 7076); test: BSK_MyoF_TIMP1: BioMAP Diversity Plus: MyoF Assay for TIMP metallopeptidase inhibitor 1 (TIMP1) Biomarker Activity (AID 2284269); details: primary human lung fibroblasts
Outline: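 ELISA read-out of TIMP-1 from primary human lung fibroblast cultures 24 h after compound dosing; gain of signal relative to DMSO vehicle baseline defines activity.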

[7] = read-out: Matrix Metallopeptidase 1 (MMP1), MMP1 (gene 4312); test: BSK_BF4T_MMP1: BioMAP Diversity Plus: BF4T Assay for Matrix Metallopeptidase 1 (MMP1) Biomarker Activity (AID 2284270); details: primary human bronchial epithelial cells with fibroblasts
Outline: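 Co-culture of human bronchial epithelial cells and dermal fibroblasts; MMP-1 levels measured by ELISA 24 hours after chemical dosing, relative to DMSO. Cytotoxicity checked in parallel cultures by SRB total-protein staining.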

[8] = read-out: Matrix Metallopeptidase 3 (MMP3), MMP3 (gene 4314); test: BSK_BF4T_MMP3: BioMAP Diversity Plus: BF4T Assay for Matrix Metallopeptidase 3 (MMP3) Biomarker Activity (AID 2284271); details: primary human bronchial epithelial cells with fibroblasts
Outline: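 Co-culture of human bronchial epithelial cells and dermal fibroblasts dosed 24 h; MMP-3 measured by ELISA, positive-direction fit versus DMSO. Cytotoxicity tracked by SRB total-protein staining (560 nm) in parallel cultures.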

[9] = read-out: Tissue plasminogen activator (tPA), PLAT (gene 5327); test: BSK_BF4T_tPA: BioMAP Diversity Plus: BF4T Assay for Tissue plasminogen activator (tPA) Biomarker Activity (AID 2284272); details: primary human bronchial epithelial cells with fibroblasts
Outline: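 tPA level quantified by ELISA at 24 h post-treatment in bronchial epithelial/dermal fibroblast co-cultures, gain of signal scored against DMSO baseline. Parallel cultures stained with 0.1% SRB (560 nm) to flag overt cytotoxicity.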

[10] = BSK_BF4T_SRB: Viability Assessment in the BioMAP Diversity Plus: BF4T Assay (AID 2284274); details: primary human bronchial epithelial cells with fibroblasts
Outline: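 Co-culture of human bronchial epithelial cells and dermal fibroblasts (BioMAP BF4T) exposed 24 h. Total protein by sulforhodamine B staining (0.1% SRB after 10% TCA fixation, 560 nm) in parallel cultures; fitted vs DMSO.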

[11] = read-out: urokinase Plasminogen Activator (uPA), PLAU (gene 5328); test: BSK_BF4T_uPA: BioMAP Diversity Plus: BF4T Assay for urokinase Plasminogen Activator (uPA) Biomarker Activity (AID 2284275); details: primary human bronchial epithelial cells with fibroblasts
Outline: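 Co-culture of human bronchial epithelial cells and dermal fibroblasts; uPA quantified by ELISA 24 hours after dosing, fitted relative to DMSO. Parallel SRB total-protein staining assessed overt cytotoxicity.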

[12] = read-out: Matrix Metallopeptidase 9 (MMP9), MMP9 (gene 4318); test: BSK_BF4T_MMP9: BioMAP Diversity Plus: BF4T Assay for Matrix Metallopeptidase 9 (MMP9) Biomarker Activity (AID 2284276); details: primary human bronchial epithelial cells with fibroblasts
Outline: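 Co-culture of human bronchial epithelial cells and dermal fibroblasts dosed for 24 h; MMP-9 quantified by ELISA and fitted upward versus DMSO. Cytotoxicity monitored in parallel cultures by SRB total-protein staining at the biomarker time point.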

[13] = read-out: Interleukin-8 (IL8), CXCL8 (gene 3576); test: BSK_IMphg_IL8: BioMAP Diversity Plus: IMphg Assay for Interleukin-8 (IL8) Biomarker Activity (AID 2284277); details: primary human endothelial cells with macrophages
Outline: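 Co-culture of human venular endothelial cells and macrophages exposed to chemicals for 24 h; IL-8 quantified by ELISA and compared against the DMSO baseline, with SRB total-protein staining in parallel cultures for cytotoxicity.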

[14] = read-out: Intercellular Adhesion Molecule 1 (ICAM1), ICAM1 (gene 3383); test: BSK_BE3C_ICAM1: BioMAP Diversity Plus: BE3C Assay for Intercellular Adhesion Molecule 1 (ICAM1) Biomarker Activity (AID 2284278); details: primary human bronchial epithelial cells;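 further: cell-surface ICAM-1 protein level quantified by ELISA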
Outline: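 Primary human bronchial epithelial cells were exposed to compound for 24 h, after which cell-surface ICAM-1 was quantified by ELISA. Activity was fitted in the gain-of-signal direction against DMSO as negative control and baseline.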

[15] = read-out: Interferon-inducible T-cell alpha chemoattractant (ITAC), CXCL11 (gene 6373); test: BSK_BE3C_ITAC: BioMAP Diversity Plus: BE3C Assay for Interferon-inducible T-cell alpha chemoattractant (ITAC) Biomarker Activity (AID 2284279); details: primary human bronchial epithelial cells
Outline: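 ELISA read-out of I-TAC after 24 h chemical dosing of human lung primary bronchial epithelial cells; gain-of-signal fit vs DMSO baseline. Parallel SRB total-protein staining (0.1% SRB, 10% TCA fixation, 560 nm) assessed cytotoxicity.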

[16] = read-out: Interleukin-8 (IL8), CXCL8 (gene 3576); test: BSK_BE3C_IL8: BioMAP Diversity Plus: BE3C Assay for Interleukin-8 (IL8) Biomarker Activity (AID 2284280); details: primary human bronchial epithelial cells
Outline: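 IL-8 signal gain, normalised to DMSO vehicle, was scored after a 24 h chemical exposure of primary human bronchial epithelial cells, with detection by ELISA.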

Measured: AC50

O=C(O)C=C(C(F)(F)F)C(F)(F)F
inactive: [1] | CD90, THY1 (gene 7070) | [2] | [3] | Decorin, DCN (gene 1634) | [4] | [5] | [6] | [7] | [8] | [10] | [11] | [12] | [14] | [15] | [16]
active: [9] 8.23 µM and 1.27 µM | [13] 6.29 µM and 10.8 µM

FC1CC(F)(F)C(F)(F)C1(F)F (stereo unspecified)
inactive: [1] | CD90, THY1 (gene 7070) | [2] | [3] | Decorin, DCN (gene 1634) | [4] | [5] | [6] | [7] | [8] | [9] | [10] | [11] | [12] | [13] | [14] | [15] | [16]

Oc1ccc(Nc2ccccc2)cc1
active: [1] 3.97 µM
inactive: Decorin, DCN (gene 1634) | [4] | [5] | [6]

CCCCNc1ccccc1
inactive: [1] | Decorin, DCN (gene 1634) | [4] | [5] | [6]

CCN(CC)c1ccc2c(C)cc(=O)oc2c1
inactive: [1] | Decorin, DCN (gene 1634) | [4] | [5] | [6]

CCc1c(Br)c(Br)c(Br)c(Br)c1Br
inactive: [1] | Decorin, DCN (gene 1634) | [4] | [6]
active: [5] 13.2 µM

C=CC/C=C/C/C=C/C/C=C/C
inactive: [1] | Decorin, DCN (gene 1634) | [4] | [5] | [6]

FC(F)(F)C(F)(F)C(F)(F)C(F)(F)C(F)(F)C(F)(F)C(F)(F)C(F)(F)CCS
inactive: [1] | CD90, THY1 (gene 7070) | [2] | [3] | Decorin, DCN (gene 1634) | [4] | [5] | [6] | [7] | [8] | [9] | [10] | [11] | [12] | [13] | [14] | [15] | [16]

O[Si](c1ccccc1)(c1ccccc1)c1ccccc1
active: [1] 8.82 µM | [4] 23.8 µM | [5] 13.9 µM
inactive: Decorin, DCN (gene 1634) | [6]

CCc1ccc(C(c2ccc(CC)cc2)C(Cl)Cl)cc1
active: [1] 7.95 µM | [4] 25.7 µM | [5] 8.65 µM
inactive: Decorin, DCN (gene 1634) | [6]

CS(C)(=O)=O
inactive: [1] | Decorin, DCN (gene 1634) | [4] | [5] | [6]

CCCCCCOC(=O)c1ccccc1O
inactive: [14] | [15] | [16]

CCCCCCCCC(F)(F)C(F)(F)C(F)(F)C(F)(F)C(F)(F)C(F)(F)F
inactive: [1] | CD90, THY1 (gene 7070) | [2] | [3] | Decorin, DCN (gene 1634) | [4] | [5] | [6] | [7] | [8] | [9] | [10] | [11] | [12] | [13] | [14] | [15] | [16]

C=CC(F)(F)C(F)(F)C(F)(F)C(F)(F)C(F)(F)C(F)(F)C(F)(F)C(F)(F)F
inactive: [1] | CD90, THY1 (gene 7070) | [2] | [3] | Decorin, DCN (gene 1634) | [4] | [5] | [6] | [7] | [8] | [9] | [10] | [11] | [12] | [13] | [14] | [15] | [16]

CC(CCl)OP(=O)(OC(C)CCl)OC(C)CCl (stereo unspecified)
inactive: [1] | Decorin, DCN (gene 1634) | [4] | [5] | [6]

O=C(CC(=O)C(F)(F)C(F)(F)F)C(F)(F)F
inactive: [1] | CD90, THY1 (gene 7070) | [2] | [3] | Decorin, DCN (gene 1634) | [4] | [5] | [6] | [7] | [8] | [9] | [10] | [11] | [12] | [13] | [14] | [15] | [16]

C#C[C@]1(O)CC[C@H]2[C@@H]3CCc4cc(OC)ccc4[C@H]3CC[C@@]21C
inactive: [1] | Decorin, DCN (gene 1634) | [4] | [6]
active: [5] 20 µM
